These results are taken from the supplement of paper PMC4237247.

This experiment concerns HeLa. As to the kind of experiment: percent cells in G2/M phase; higher = more G2/M arrest. Conditions: 10 µM; 20 h; hit class: G2/M-phase inhibitor. Here is the method:
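HTS of 79,827 drug-like compounds at 10 uM. HeLa cells in 384-well plates were treated for 20 h, fixed, stained with Vybrant DyeCycle Green and scanned on an Acumen eX3 cytometer to give per-well cell cycle profiles. Only G2/M hits (>=67% G2/M) are listed.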
For the molecule `O=c1[nH]c(/C=C/c2ccccc2F)nc2ccccc12`, the “percent cells in G2/M phase” value stood at 76.3%.

As for `COc1cc(NS(=O)(=O)c2ccc(NC(C)=O)cc2)c(OC)cc1Cl`, the “percent cells in G2/M phase” value is 71%.

As for `O=C(CSc1nc2ccc([N+](=O)[O-])cc2s1)c1ccc(Cl)cc1`, the “percent cells in G2/M phase” value amounted to 69.3%.

As for `COC(=O)Nc1nc2cc(C(=O)c3ccccc3)ccc2[nH]1` [Mebendazole], the “percent cells in G2/M phase” value came to 76.8%.

On to `COC(=O)Nc1nc2ccc(SC(C)C)cc2[nH]1` [Methiazole], for which the “percent cells in G2/M phase” value came out at 72.9%.

Consider `COC(=O)Nc1nc2cc(Sc3ccccc3)ccc2[nH]1` [Fenbendazole], for which the “percent cells in G2/M phase” value turned out to be 66.2%.

Consider `CC(=O)Nc1ccc(Nc2nc(-c3c(C)nc4ccccn34)cs2)cc1`, for which the “percent cells in G2/M phase” value is 78%.

Turning to `COc1ccccc1NC1=CC(=O)CC(c2ccccc2)C1` (centres undefined), the “percent cells in G2/M phase” value came out at 70.1%.

Take `CC(=O)O[C@H]1C(=O)[C@@]2(C)[C@H]([C@H](OC(=O)c3ccccc3)[C@]3(O)C[C@H](OC(=O)[C@H](O)[C@@H](NC(=O)c4ccccc4)c4ccccc4)C(C)=C1C3(C)C)[C@]1(OC(C)=O)CO[C@@H]1C[C@@H]2O` [Paclitaxel]: the “percent cells in G2/M phase” value was determined as 75.7%.

As to `COc1cc(-c2onc3ccc(Cl)cc23)cc(OC)c1OC`, the “percent cells in G2/M phase” value is 78.1%.

For `O=C(O)c1ccccc1SC1CC(=O)N(c2ccc(Br)cc2)C1=O` (centres undefined), the “percent cells in G2/M phase” value came to 75.3%.

For the molecule `CCN(CC)CCN1C(=O)C(=O)C(=C(O)c2ccccc2)C1c1ccccc1F` (centres undefined), the “percent cells in G2/M phase” value turned out to be 68.3%.

Regarding `O=c1[nH]c(/C=C/c2ccccc2)nc2ccccc12`, the “percent cells in G2/M phase” value came out at 69.3%.

Turning to `COc1ccc(/C=C/c2ccc3cccc(O)c3n2)cc1C`, the “percent cells in G2/M phase” value is 71.7%.
